Data published in the supplement of paper PMC12350171.
Where a name gives a salt, the structure may show the parent alone.

Columns and labels:
Conditions in all cases: 20 µM
[1] = tested on: Haemophilus parainfluenzae; experiment: growth AUC normalised to DMSO control (fraction of control); higher = less growth inhibition, active = hit call of the paper
Method in brief: (§1)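 For the AUC endpoint, growth curves were integrated by the trapezoidal rule up to the exponential-to-stationary transition and normalised to DMSO controls on the same plate. The curves came from OD578 readings taken hourly for 24 h, in three biological replicates. Pathogens had been passaged anaerobically twice and inoculated at an OD578 of 0.01 into pre-reduced mGAM plates carrying 20 μM compound and 1% DMSO, sealed with breathable membranes. Medium for Haemophilus parainfluenzae also contained hemin and NAD.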

[2] = tested on: Salmonella enterica typhimurium; experiment: as above
Method in brief: as §1

Shigella flexneri = experiment: as above
Method in brief: as §1

Vibrio cholerae = experiment: as above
Method in brief: as §1

[3] = tested on: Yersinia pseudotuberculosis; experiment: as above
Method in brief: as §1

P. vulgatus RND KO = experiment: growth AUC normalised to DMSO control (median) (fraction of control); higher = less growth inhibition, active = hit call of the paper
Method in brief: (§2)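 Area under the growth curve, calculated by the trapezoidal rule up to entry into stationary phase, was normalised to vehicle wells on the same plate. Strains had been passaged twice overnight without oxygen and then grown in mGAM in 96-well plates from OD578 0.01, each with an approved-drug library compound at 20 μM in 1% DMSO. OD578 was read hourly over 24 h in an anaerobic incubator, and the median of three biological replicates is given.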

P. vulgatus WT = experiment: as above
Method in brief: as §2

[4] = tested on: S. enterica typhimurium WT; experiment: as above
Method in brief: as §2

[5] = tested on: S. enterica typhimurium tolC KO; experiment: as above
Method in brief: as §2

Measured: growth AUC normalised to DMSO control
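Throughout, for growth AUC normalised to DMSO control (median): active when median AUC fell below 0.1.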

NC(=O)C[S+]([O-])C(c1ccccc1)c1ccccc1 (stereo not drawn) [Modafinil]
inactive: [1] 1 | [2] 0.994 | Shigella flexneri 0.982 | Vibrio cholerae 0.998 | [3] 0.998 | P. vulgatus RND KO 1 | P. vulgatus WT 0.993 | [4] 1 | [5] 0.976

CC(CCc1ccccc1)NC(C)C(O)c1ccc(O)cc1 (stereo not drawn) [Nylidrin]
inactive: [1] 0.988 | [2] 0.987 | Shigella flexneri 0.994 | Vibrio cholerae 0.983 | [3] 0.993 | P. vulgatus RND KO 1 | P. vulgatus WT 0.998 | [4] 1 | [5] 0.991

CC(=O)O[C@H]1CC[C@@]2(C)C(=CC[C@@H]3[C@@H]2CC[C@]2(C)C(=O)CC[C@@H]32)C1 [Dehydroisoandosterone 3-acetate]
inactive: [1] 0.989 | [2] 0.995 | Shigella flexneri 0.966 | Vibrio cholerae 0.988 | [3] 1 | P. vulgatus RND KO 0.976 | P. vulgatus WT 0.952 | [4] 0.991 | [5] 0.903

CC(=O)OC1CN2CCC1CC2 (stereo not drawn) [Aceclidine hydrochloride]
inactive: [1] 1.02 | [2] 1 | Shigella flexneri 1.01 | Vibrio cholerae 1.03 | [3] 0.994 | P. vulgatus RND KO 0.994 | P. vulgatus WT 1.03 | [4] 1.01 | [5] 0.999

CN(C)[C@@H]1C(=O)C(C(N)=O)=C(O)[C@@]2(O)C(=O)C3=C(O)c4c(O)cccc4[C@@](C)(O)[C@H]3[C@H](O)[C@@H]12 [Oxytetracycline dihydrate]
active: [1] 0.0523 | [2] 0.00147 | Shigella flexneri 0.015 | Vibrio cholerae 0.0278 | [3] 0.0752 | P. vulgatus RND KO 0.00913 | P. vulgatus WT 0.0112 | [4] 0.0149 | [5] 0.00753

O=C1CC[C@@]2(O)[C@H]3Cc4ccc(O)c5c4[C@@]2(CCN3CC2CC2)[C@H]1O5 [Naltrexone hydrochloride dihydrate]
inactive: [1] 0.995 | [2] 1 | Shigella flexneri 0.992 | Vibrio cholerae 1 | [3] 1.01 | P. vulgatus RND KO 0.994 | P. vulgatus WT 1.02 | [4] 0.993 | [5] 0.998

CC(Cc1ccccc1)NCCC(c1ccccc1)c1ccccc1 (stereo not drawn) [Prenylamine lactate]
inactive: [1] 1.05 | [2] 1.01 | Shigella flexneri 1.07 | Vibrio cholerae 1.02 | [3] 1.02 | P. vulgatus RND KO 1.04 | P. vulgatus WT 1.04 | [4] 0.993 | [5] 0.97

CC(=O)O[C@H]1C[C@H](O[C@H]2[C@@H](O)C[C@H](O[C@H]3[C@@H](O)C[C@H](O[C@H]4CC[C@@]5(C)[C@H](CC[C@@H]6[C@@H]5C[C@@H](O)[C@]5(C)[C@@H](C7=CC(=O)OC7)CC[C@]65O)C4)O[C@@H]3C)O[C@@H]2C)O[C@H](C)[C@H]1O[C@@H]1O[C@H](CO)[C@@H](O)[C@H](O)[C@H]1O [Lanatoside C]
inactive: [1] 1.04 | [2] 1.01 | Shigella flexneri 1.01 | Vibrio cholerae 1.02 | [3] 0.984 | P. vulgatus RND KO 1.01 | P. vulgatus WT 1.06 | [4] 1.01 | [5] 0.997

CN1C[C@H](C(=O)N[C@]2(C)O[C@@]3(O)[C@@H]4CCCN4C(=O)[C@H](Cc4ccccc4)N3C2=O)C[C@@H]2c3cccc4[nH]cc(c34)C[C@H]21 [Dihydroergotamine tartrate]
inactive: [1] 1.04 | [2] 0.978 | Shigella flexneri 0.994 | Vibrio cholerae 1.02 | [3] 1.01 | P. vulgatus RND KO 0.989 | P. vulgatus WT 0.996 | [4] 1 | [5] 0.984

O=P1(N(CCCl)CCCl)NCCCO1 (stereo not drawn) [Cyclophosphamide]
inactive: [1] 1.04 | [2] 1.02 | Shigella flexneri 1.01 | Vibrio cholerae 1.04 | [3] 1.01 | P. vulgatus RND KO 0.998 | P. vulgatus WT 1 | [4] 1.01 | [5] 0.997

C1CCc2nnnn2CC1 [Pentylenetetrazole]
inactive: [1] 1.01 | [2] 0.978 | Shigella flexneri 1.01 | Vibrio cholerae 1.04 | [3] 0.976 | P. vulgatus RND KO 1.03 | P. vulgatus WT 1.06 | [4] 1 | [5] 0.986

CC(C)c1c(CN(C)C(C)Cc2ccccc2)n(C)n(-c2ccccc2)c1=O (stereo not drawn) [Famprofazone]
inactive: [1] 0.971 | [2] 0.997 | Shigella flexneri 1.03 | Vibrio cholerae 0.965 | [3] 1 | P. vulgatus RND KO 0.992 | P. vulgatus WT 1 | [4] 1.01 | [5] 0.871
